Here are results for 38 compounds from PubChem BioAssay (NCI).

Where “and” joins values, the source holds several entries; their conditions need not be identical. Equal values may be shown once. The panel holds about 83,000 compounds, 20% with a hit somewhere; the sample as a whole holds those more often.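 Cell lines were cultured in 96-well plates, exposed to a single compound concentration, and assessed for percent growth 48 hours later.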 Calls of active or inactive are those of the source. How the source made its calls: active means growth percent below 10; inactive means the rest.

One assay relates to SNB-75 CNS. Description: NCI-60 one-dose screen, 48 h (100 = growth as untreated, 0 = no growth, -100 = all killed). Particulars: 10 µM unless noted.
With `Oc1cccnc1CN1CCOCC1`, the growth is 88.9% (inactive) and 81.5% (inactive).
In the case of `COc1cc2c(cc1O)C(=O)CCCC2`, the growth was 89.3% (inactive).
As to `S=c1nn[nH]n1C1CCCCC1`, the growth was 95.2% (inactive).
Take `Cc1ccc(NC(=S)N/C=C(\c2ccccc2)S(=O)Cc2ccccc2)c(C)c1` (stereo unspecified): the growth is 87.2% (inactive).
Still for that read-out and setting: then `O=C(O)/C=C/C=C/c1ccccc1`, with 103% (inactive) and 98.4% (inactive); and `CC(C)(C(=O)c1cccnc1)c1cccnc1`, with 107% (inactive) and 103% (inactive); and `CCCCCCC(C)CC1=C(O)c2ccccc2C(=O)C1=O` (stereo unspecified), with 61.6% (inactive).
The same measure, in the same setting: then `S=c1ccc2ccccc2[nH]1`, with 94.9% (inactive) and 85.8% (inactive); and `O=C1C2=C(Nc3cc(Cl)ccc3N2)OC1c1c[nH]c2ccc(COc3ccccc3)cc12` (stereo unspecified), with -2.61% (active); and `Oc1ccc(O)c(-c2ccccc2)c1`, with 58.2% (inactive).
Regarding `O=C1C=CC[C@H](/C=C/c2ccccc2)O1`, the growth was 53.8% (inactive) and 70.9% (inactive).
Same read-out and setting: then `COC(=O)c1nc(=S)[nH]c(C(=O)OC)c1C(=O)c1ccccc1`, with 86.6% (inactive); and `COc1ccc(COC=O)cc1`, with 102% (inactive); and `OCCCc1ccccc1`, with 88.7% (inactive).
Turning to `O=c1[nH]c(=O)c2[nH]c(=O)[nH]c2[nH]1`, the growth is 89.8% (inactive).
On the same count and under the same terms, in the case of `O=[N+]([O-])c1cccc(N=Cc2ccccc2)c1` it was 96.7% (inactive).
With `O=C(NC(=O)c1ccc(F)c(Cl)c1)NC1CC1`, the growth was 105% (inactive) and 122% (inactive).
On the same count and under the same terms, in the case of `COCCCNC1=C(C#N)C(=O)NC(c2cccs2)S1` (stereo unspecified) it was 83.2% (inactive).
`CN(C)c1ccc(C(=N)c2ccc(N(C)C)cc2)cc1`: the growth was -30.8% (active) and 8.36% (active).
Same read-out and setting: then `Cc1cccc(Cl)c1N`, with 100% (inactive).
The same measure, in the same setting: in the case of `ON=C(C1CCCCC1)C1CCCCC1` it was 87.3% (inactive); in that of `CNc1ccc(Cl)cc1S(=O)(=O)c1ccccc1[N+](=O)[O-]`, 73.4% (inactive) and 11.4% (inactive).
Same read-out and setting: then `Cc1c(O)nc(N)[nH]c1=O`, with 102% (inactive).
On to `Cc1cc(Cl)nc(Nc2ccccc2)n1`, for which the growth is 96.2% (inactive).
Turning to `CCCC(=O)OCC(COC(=O)CCC)OC(=O)CCC`, the growth is 93.5% (inactive).
On the same count and under the same terms, in the case of `COc1ccc2oc3cc(NCCN(C)C)ccc3c(=O)c2c1` it was 87.2% (inactive) and 81.5% (inactive); in that of `N#Cc1c(N)nc2c(c(-c3ccc(Cl)cc3)nn2-c2ccccc2)c1C#N`, 104% [100 µM] (inactive); in that of `Cc1c(Cl)cc(Cl)c(N)c1Cl`, 91.2% (inactive).
As for `CCOC(=O)c1csc(N)n1`, the growth is 84.5% (inactive) and 86% (inactive).
Still for that read-out and setting: then `O=c1[nH]c(=O)n(C2OC(CO)C(O)C2O)cc1I` (stereo unspecified), with 91.6% (inactive) and 87.6% (inactive); and `Cc1cc(NC(=O)NC(=O)c2ccccc2N(C)C)ccc1Oc1ncc(Br)cn1`, with -28.2% (active) and 12.9% (inactive).
`C(=N\OCCc1ccccc1)/c1ccccn1`: the growth is 117% (inactive) and 86.2% (inactive).
Same read-out and setting: in the case of `O=c1[nH]nnc2cc(Cl)ccc12` it was 87.1% (inactive) and 83% (inactive); in that of `CC(CN(C)C)CN1c2ccccc2Sc2ccccc21` (stereo unspecified), 64.2% (inactive) and 60.6% (inactive) and 43.4% (inactive); in that of `CCOP(C)(=O)/C(Cc1ccc(OC)c(OC)c1)=N\O` (stereo unspecified), 88.7% (inactive).
The same measure, in the same setting: then `O=C(O)COc1ccccc1F`, with 94.4% (inactive); and `CC(=O)Nc1ccc(OC(C)=O)cc1`, with 37.6% (inactive) and 94.3% (inactive).
Regarding `CC(C)(C)OC(=O)NCCc1ccc(N)cc1`, the growth was 87.6% (inactive).

A further assay has as its system SNB-19 CNS. The description is as above. The conditions noted are these: 10 µM unless noted.
With `Oc1cccnc1CN1CCOCC1`, the growth was 101% (inactive) and 98.9% (inactive).
On the same count and under the same terms, then `COc1cc2c(cc1O)C(=O)CCCC2`, with 101% (inactive).
The same measure, in the same setting: then `S=c1nn[nH]n1C1CCCCC1`, with 111% (inactive); and `Cc1ccc(NC(=S)N/C=C(\c2ccccc2)S(=O)Cc2ccccc2)c(C)c1` (stereo unspecified), with 100% (inactive); and `O=C(O)/C=C/C=C/c1ccccc1`, with 97.1% (inactive) and 100% (inactive).
`CC(C)(C(=O)c1cccnc1)c1cccnc1`: the growth is 111% (inactive) and 115% (inactive).
As for `CCCCCCC(C)CC1=C(O)c2ccccc2C(=O)C1=O` (stereo unspecified), the growth was 46% (inactive).
For `S=c1ccc2ccccc2[nH]1`, the growth was 99.3% (inactive) and 96.6% (inactive).
Regarding `O=C1C2=C(Nc3cc(Cl)ccc3N2)OC1c1c[nH]c2ccc(COc3ccccc3)cc12` (stereo unspecified), the growth was 30.4% (inactive).
The same measure, in the same setting: in the case of `Oc1ccc(O)c(-c2ccccc2)c1` it was 67.5% (inactive); in that of `O=C1C=CC[C@H](/C=C/c2ccccc2)O1`, 66.3% (inactive) and 17.5% (inactive).
On the same count and under the same terms, then `COC(=O)c1nc(=S)[nH]c(C(=O)OC)c1C(=O)c1ccccc1`, with 102% (inactive).
In the case of `COc1ccc(COC=O)cc1`, the growth is 114% (inactive).
On the same count and under the same terms, then `OCCCc1ccccc1`, with 99.3% (inactive); and `O=c1[nH]c(=O)c2[nH]c(=O)[nH]c2[nH]1`, with 103% (inactive).
Consider `O=[N+]([O-])c1cccc(N=Cc2ccccc2)c1`, for which the growth is 118% (inactive).
The same measure, in the same setting: then `O=C(NC(=O)c1ccc(F)c(Cl)c1)NC1CC1`, with 104% (inactive); and `COCCCNC1=C(C#N)C(=O)NC(c2cccs2)S1` (stereo unspecified), with 94.4% (inactive).
With `CN(C)c1ccc(C(=N)c2ccc(N(C)C)cc2)cc1`, the growth was 41.1% (inactive) and 38.3% (inactive).
On the same count and under the same terms, in the case of `Cc1cccc(Cl)c1N` it was 108% (inactive); in that of `ON=C(C1CCCCC1)C1CCCCC1`, 100% (inactive).
The same measure, in the same setting: then `CNc1ccc(Cl)cc1S(=O)(=O)c1ccccc1[N+](=O)[O-]`, with 110% (inactive) and 104% (inactive); and `Cc1c(O)nc(N)[nH]c1=O`, with 108% (inactive).
The same measure, in the same setting: then `Cc1cc(Cl)nc(Nc2ccccc2)n1`, with 103% (inactive); and `CCCC(=O)OCC(COC(=O)CCC)OC(=O)CCC`, with 97.6% (inactive); and `COc1ccc2oc3cc(NCCN(C)C)ccc3c(=O)c2c1`, with 92.7% (inactive) and 76.1% (inactive).
Take `N#Cc1c(N)nc2c(c(-c3ccc(Cl)cc3)nn2-c2ccccc2)c1C#N`: the growth was 99.6% [100 µM] (inactive).
On the same count and under the same terms, then `Cc1c(Cl)cc(Cl)c(N)c1Cl`, with 109% (inactive); and `CCOC(=O)c1csc(N)n1`, with 89.9% (inactive) and 96.8% (inactive).
Still for that read-out and setting: then `O=c1[nH]c(=O)n(C2OC(CO)C(O)C2O)cc1I` (stereo unspecified), with 108% (inactive) and 107% (inactive).
On to `Cc1cc(NC(=O)NC(=O)c2ccccc2N(C)C)ccc1Oc1ncc(Br)cn1`, for which the growth is 29.2% (inactive) and 42.7% (inactive).
As for `C(=N\OCCc1ccccc1)/c1ccccn1`, the growth is 108% (inactive) and 103% (inactive).
On the same count and under the same terms, then `O=c1[nH]nnc2cc(Cl)ccc12`, with 104% (inactive) and 103% (inactive); and `CC(CN(C)C)CN1c2ccccc2Sc2ccccc21` (stereo unspecified), with 94.6% (inactive) and 80.4% (inactive) and 91.2% (inactive); and `CCOP(C)(=O)/C(Cc1ccc(OC)c(OC)c1)=N\O` (stereo unspecified), with 105% (inactive).
Same read-out and setting: in the case of `O=C(O)COc1ccccc1F` it was 107% (inactive); in that of `CC(=O)Nc1ccc(OC(C)=O)cc1`, 35.2% (inactive) and 111% (inactive); in that of `CC(C)(C)OC(=O)NCCc1ccc(N)cc1`, 104% (inactive).
